Reference: the supplement of paper PMC6411743
± gives the standard deviation of the averaged measurements. About 5,400 targets were measured; listed, in parts, are those with the largest changes and a random draw of the rest.

Compound: Nc1nc2c(ncn2[C@@H]2O[C@H](COP(=O)(O)OP(=O)(O)OP(=O)(O)O)[C@@H](O)[C@H]2O)c(=O)[nH]1 [guanosine triphosphate]
Assay: NP40-soluble protein abundance relative to vehicle (solubility fold change) (ratio); higher = more soluble protein in presence of GTP
Protocol: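 Solubility proteome profiling in Jurkat crude lysate. Lysate was treated with Mg-GTP (0.1-10 mM) for 10 min at room temperature and 3 min at 37 °C, then solubilised with 0.8% NP40 and benzonase, followed by ultracentrifugation. Proteins were quantified by TMT10 LC-MS/MS; the value is the NP40-soluble abundance relative to the NP40-processed vehicle, from 3 independent experiments.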

UniProt Q86W42, sequence (Q86W42 whole entry): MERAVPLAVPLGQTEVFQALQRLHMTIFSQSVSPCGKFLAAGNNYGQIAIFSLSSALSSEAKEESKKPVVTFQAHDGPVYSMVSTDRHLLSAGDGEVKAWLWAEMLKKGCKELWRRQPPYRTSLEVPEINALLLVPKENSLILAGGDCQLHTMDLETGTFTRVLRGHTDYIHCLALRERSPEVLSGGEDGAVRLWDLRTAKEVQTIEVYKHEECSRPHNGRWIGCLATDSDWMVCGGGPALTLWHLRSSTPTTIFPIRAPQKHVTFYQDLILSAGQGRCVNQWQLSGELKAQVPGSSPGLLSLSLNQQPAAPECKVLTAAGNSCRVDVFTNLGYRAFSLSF
UniProt Q13428, sequence (Q13428 whole entry): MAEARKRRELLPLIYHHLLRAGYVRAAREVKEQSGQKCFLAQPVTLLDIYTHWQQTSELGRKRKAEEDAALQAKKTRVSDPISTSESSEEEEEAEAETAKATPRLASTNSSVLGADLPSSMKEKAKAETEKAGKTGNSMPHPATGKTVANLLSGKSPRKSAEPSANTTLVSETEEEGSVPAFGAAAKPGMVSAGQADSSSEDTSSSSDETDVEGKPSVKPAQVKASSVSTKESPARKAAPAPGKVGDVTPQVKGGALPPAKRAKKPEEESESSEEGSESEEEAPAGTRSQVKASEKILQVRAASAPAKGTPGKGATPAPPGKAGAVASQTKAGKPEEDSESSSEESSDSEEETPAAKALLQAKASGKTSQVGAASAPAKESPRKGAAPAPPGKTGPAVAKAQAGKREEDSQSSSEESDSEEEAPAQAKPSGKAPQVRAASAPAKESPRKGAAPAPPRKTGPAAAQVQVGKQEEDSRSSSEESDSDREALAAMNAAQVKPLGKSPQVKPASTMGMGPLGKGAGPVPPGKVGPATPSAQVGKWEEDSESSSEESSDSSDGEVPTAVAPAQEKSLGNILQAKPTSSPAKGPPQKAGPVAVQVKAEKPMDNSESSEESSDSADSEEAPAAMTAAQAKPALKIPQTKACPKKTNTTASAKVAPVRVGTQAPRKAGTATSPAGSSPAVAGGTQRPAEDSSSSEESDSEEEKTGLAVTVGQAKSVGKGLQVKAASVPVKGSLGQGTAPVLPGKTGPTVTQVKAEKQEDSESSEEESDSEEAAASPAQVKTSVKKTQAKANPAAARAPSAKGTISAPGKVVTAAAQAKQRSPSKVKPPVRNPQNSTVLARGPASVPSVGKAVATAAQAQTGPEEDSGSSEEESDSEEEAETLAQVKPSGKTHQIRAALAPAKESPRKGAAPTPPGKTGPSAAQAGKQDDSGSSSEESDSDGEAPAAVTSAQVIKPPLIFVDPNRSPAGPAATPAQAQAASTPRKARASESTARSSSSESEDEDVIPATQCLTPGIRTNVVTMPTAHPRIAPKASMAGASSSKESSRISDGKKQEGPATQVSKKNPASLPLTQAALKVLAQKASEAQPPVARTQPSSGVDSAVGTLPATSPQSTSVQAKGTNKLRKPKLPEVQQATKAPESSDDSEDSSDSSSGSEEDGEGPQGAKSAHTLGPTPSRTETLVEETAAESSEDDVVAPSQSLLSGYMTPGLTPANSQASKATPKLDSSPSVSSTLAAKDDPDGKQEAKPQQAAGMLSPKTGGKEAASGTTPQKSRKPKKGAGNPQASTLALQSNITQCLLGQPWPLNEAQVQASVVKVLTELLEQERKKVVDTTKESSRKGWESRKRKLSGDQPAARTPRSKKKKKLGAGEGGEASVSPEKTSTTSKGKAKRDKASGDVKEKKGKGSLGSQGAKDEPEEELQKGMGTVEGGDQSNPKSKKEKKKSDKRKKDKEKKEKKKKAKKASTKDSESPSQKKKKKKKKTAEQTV
UniProt Q53S33, sequence (Q53S33 whole entry): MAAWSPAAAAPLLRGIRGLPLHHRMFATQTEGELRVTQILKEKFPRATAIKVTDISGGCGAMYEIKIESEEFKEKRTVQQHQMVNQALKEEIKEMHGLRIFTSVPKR
UniProt Q86WQ0, sequence (Q86WQ0 whole entry): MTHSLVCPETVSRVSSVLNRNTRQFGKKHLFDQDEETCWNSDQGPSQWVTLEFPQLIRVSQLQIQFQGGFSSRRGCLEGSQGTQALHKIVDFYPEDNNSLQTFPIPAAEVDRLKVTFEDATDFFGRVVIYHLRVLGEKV
UniProt Q12788, sequence (Q12788 whole entry): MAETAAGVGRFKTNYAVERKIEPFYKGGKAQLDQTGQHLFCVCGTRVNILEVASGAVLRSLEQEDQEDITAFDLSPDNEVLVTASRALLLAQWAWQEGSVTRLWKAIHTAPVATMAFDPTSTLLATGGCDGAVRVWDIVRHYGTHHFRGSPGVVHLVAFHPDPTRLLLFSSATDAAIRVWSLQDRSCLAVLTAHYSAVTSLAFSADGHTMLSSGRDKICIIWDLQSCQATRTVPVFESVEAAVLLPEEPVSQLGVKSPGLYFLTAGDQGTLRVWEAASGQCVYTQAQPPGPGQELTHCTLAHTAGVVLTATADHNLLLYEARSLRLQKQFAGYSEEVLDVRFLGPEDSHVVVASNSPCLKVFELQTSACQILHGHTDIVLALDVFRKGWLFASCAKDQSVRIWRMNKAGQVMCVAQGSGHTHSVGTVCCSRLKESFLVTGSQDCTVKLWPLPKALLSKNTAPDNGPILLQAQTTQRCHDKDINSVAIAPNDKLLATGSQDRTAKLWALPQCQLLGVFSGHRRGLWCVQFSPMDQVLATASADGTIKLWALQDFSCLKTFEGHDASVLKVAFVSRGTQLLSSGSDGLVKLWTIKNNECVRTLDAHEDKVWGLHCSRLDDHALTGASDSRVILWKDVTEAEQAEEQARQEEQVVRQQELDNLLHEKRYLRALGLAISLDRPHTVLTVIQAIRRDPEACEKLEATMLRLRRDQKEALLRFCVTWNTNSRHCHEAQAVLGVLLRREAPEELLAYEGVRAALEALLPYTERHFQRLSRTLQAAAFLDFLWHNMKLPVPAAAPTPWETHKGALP

Target	NP40-soluble protein abundance (concentration: 0.1mM)	NP40-soluble protein abundance (concentration: 0.5mM)	NP40-soluble protein abundance (concentration: 1mM)	NP40-soluble protein abundance (concentration: 2mM)	NP40-soluble protein abundance (concentration: 4mM)	NP40-soluble protein abundance (concentration: 6mM)	NP40-soluble protein abundance (concentration: 8mM)	NP40-soluble protein abundance (concentration: 10mM)
UniProt Q86W42|Q86W42-2	1.21 ± 0.14	1.35 ± 0.28	1.46 ± 0.27	1.87 ± 0.52	2.27 ± 0.61	2.29 ± 0.68	2.26 ± 0.54	2.31 ± 0.65
BOLA3 (UniProt Q53S33)	0.893 ± 0.02	0.843 ± 0.047	0.962 ± 0.065	0.982 ± 0.03	0.953 ± 0.022	0.966 ± 0.061	0.925 ± 0.09	1.01 ± 0.042
UniProt Q13428|Q13428-3|Q13428-4|Q13428-7	0.975 ± 0.096	1.01 ± 0.085	1.09 ± 0.12	1.09 ± 0.15	1.11 ± 0.16	1.13 ± 0.14	1.17 ± 0.17	1.23 ± 0.23
TBL3 (UniProt Q12788)	1.18 ± 0.1	1.16 ± 0.14	1.11 ± 0.058	1.36 ± 0.15	1.59 ± 0.19	1.65 ± 0.17	1.72 ± 0.21	1.7 ± 0.26
UniProt Q86WQ0|Q86WQ0-2	0.973 ± 0.06	0.939 ± 0.017	0.882 ± 0.094	0.9 ± 0.082	0.884 ± 0.14	0.897 ± 0.096	0.849 ± 0.13	0.862 ± 0.099
